Compound activity as filed in PubChem BioAssay.
Sampled rows, rich in hits. Any-hit rate of the full collection: about 18%.
TDP1 cell noCPT = qHTS for Inhibitors of human tyrosyl-DNA phosphodiesterase 1 (TDP1): qHTS in cells in absence of CPT | DT40 Tdp1-/- hTDP1 cells, no CPT, ATP luminescence, 48 h | Potency, µM (top dose mostly 46.2 µM), without a hit: at the highest dose activity change, negative = growth inhibition, usual class: inhibitors | 420,000 tested, 15% active | AID 686978, 2013; further: potency means the concentration at half of the fitted maximal effect; nearly all actives have a fitted effect of over 55% in size
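Camptothecin absent (DMSO only). Human TDP1-complemented DT40 knockout cells, 400 cells/well, 37 °C for minimum 48 hr; ATP measured via CellTiter-Glo, 30 min dark incubation, luminescence.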
TDP1 cell CPT = DT40-hTDP1 cell growth loss with CPT | chicken DT40 Tdp1-/-;hTDP1 cells + 20 nM CPT, ATP luminescence, 48 h | Potency, µM (top dose mostly 46.2 µM), for the others: at the highest dose activity change, negative = growth inhibition, hits mostly inhibitors | 420,000 tested, 12% active | AID 686979; further: potency means the concentration at half of the fitted maximal effect; nearly all actives have a fitted effect of over 55% in size
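Chicken DT40 Tdp1-/- cells complemented with human TDP1, 400 cells/well, exposed to compounds plus 20 nM camptothecin for at least 48 h at 37 C; viability read as ATP content by CellTiter-Glo luminescence.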
RORg inh = ROR gamma (mouse) transcription inhibition. P51450. Drosophila S2 Gal4-RORgamma UAS-luciferase reporter, 20 h. Potency, µM (series often up to 53.6 µM), for inactives: at the top dose activity change, negative = inhibition, hits mostly inhibitors. 310,000 tested, 5.4% active; further: potency means the concentration at half of the fitted maximal effect; nearly all actives have a fitted effect of over 60% in size
Target sequence (P51450 whole entry, looked up, the tested form may be a part): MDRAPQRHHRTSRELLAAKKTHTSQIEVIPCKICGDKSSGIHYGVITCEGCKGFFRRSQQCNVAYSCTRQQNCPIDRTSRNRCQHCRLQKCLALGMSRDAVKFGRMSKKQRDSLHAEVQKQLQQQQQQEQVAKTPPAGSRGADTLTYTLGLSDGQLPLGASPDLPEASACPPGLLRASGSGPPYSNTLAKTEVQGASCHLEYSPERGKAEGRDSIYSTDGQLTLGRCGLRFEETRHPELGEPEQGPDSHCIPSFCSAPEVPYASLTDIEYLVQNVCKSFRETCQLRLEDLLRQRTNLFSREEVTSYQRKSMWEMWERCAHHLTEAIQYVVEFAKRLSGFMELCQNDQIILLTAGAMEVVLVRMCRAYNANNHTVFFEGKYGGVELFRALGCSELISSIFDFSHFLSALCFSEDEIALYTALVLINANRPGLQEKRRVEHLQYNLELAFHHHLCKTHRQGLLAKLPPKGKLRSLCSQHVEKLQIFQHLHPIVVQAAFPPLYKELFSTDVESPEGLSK
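A Gal4/UAS one-hybrid system in insect cells: metallothionein-promoter Gal4–ROR gamma fusion plus Photinus luciferase reporter. Copper sulfate 700 uM final, 20 hr ambient incubation, luminescent detection after 10 min with reagent.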
VP16 counter = inhibits Gal4-VP16 luciferase reporter, ROR gamma counter-screen; AID 2546; Potency, µM (top dose mostly 53.6 µM), for the others: at the top dose activity, negative = inhibition, usual class: inhibitors; 310,000 tested, 3.5% active; Drosophila S2 Gal4-VP16 UAS-luciferase, luminescence, 20 h;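 further: Gal4-VP16 expression switched on by copper sulfate through the metallothionein promoter; potency means the concentration at half of the fitted maximal effect; nearly all actives have a fitted effect of over 50% in size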
IL1B secr inh = inhibitors of inflammasome signaling (IL-1 beta secretion) | THP-1 LPS/ATP IL-1B secretion, AlphaLISA, 16 h; active compounds read low | activity change, % at 57.5 µM | 360,000 tested, 4.7% active | AID 743279; in the data active means activity change below about -50%; inconclusive means mostly about -30% to -49%
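Secreted IL-1B measured by AlphaLISA bead assay after 16 h compound exposure of THP-1 cells; compounds (final up to 57.5 uM) added 1 h before LPS (250 ng/mL) and ATP (1.25 mM) stimulation; lower signal means less secretion.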
LDHA inh = blocks human lactate dehydrogenase A; AID 1347041; P00338; activity change, % (values are at about 110 or 230 µM); purified LDHA, NADH/diaphorase-resazurin fluorescence; active compounds read low; 480,000 tested, 0.15% active; in the data active means activity change below about -30%; inconclusive means mostly about -25% to -30%;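 further: plate controls were DMSO wells for no effect and wells without enzyme for full effect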
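Human LDH5 (2 nM) was incubated with 0.06 mM NADH and 0.2 mM pyruvate for 5 min at room temperature in Tris pH 7.4. Remaining NADH was coupled through diaphorase/resazurin, and resorufin fluorescence was read at 0 and 20 min.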
* marks the source's active call; other numbers are inactive results; i = inactive; u = inconclusive; x = not tested or not shown; ! = not active in a repeat; [ ] = another dose, or the depositor's remark. Unless noted, the call rests on the fitted dose curve; in most records, active means well fitted curve in the direction sought with a large enough effect; inconclusive means small, poorly fitted or top-dose-only effect, or another doubt; inactive means no such curve, though single readings can be large; an effect the other way counts as inactive or inconclusive. Unless noted, on the % scale 0 is the no-effect control and ±100 the full control effect.

SMILES | TDP1 cell noCPT | TDP1 cell CPT | RORg inh | VP16 counter | IL1B secr inh | LDHA inh
O=C(O)C/C(=C/c1cccs1)c1nc2ccccc2s1 | x | x | x | x | x | 10
CC(=O)Nc1nc2n(n1)C(c1ccc(Cl)cc1)C=C(c1ccc(Cl)cc1)N2 (stereo unspecified) | x | x | x | x | x | -2
CCOC(=O)[C@H]1[C@H]2COc3ccc(Cl)cc3[C@@H]2N2C(=O)CN(Cc3ccc(OC)cc3)C(=O)[C@@]12C | 18µM* | u | x | x | -11 | 0
COc1ccc(Nc2cc(Cl)nc(N)n2)cc1 | -12% | -24% | 16% | -15% | -20 | -3
Cc1cc(C(=O)CN2C(=O)C(=O)N(Cc3ccco3)C2=O)c(C)n1CCc1ccccc1 | 18µM* | 23µM* | x | x | 11 | 5
Cc1ccc(S(=O)(=O)CC(=O)Nc2nc3c(C)cc(C)cc3s2)cc1 | u | u | x | x | x | -5
C=CCn1c(NCc2cc(Cl)ccc2O)nc2ccccc21 | u | u | 37% | -4% | -69* | -3
O=C(Nc1ccc(S(=O)(=O)N2CCCC2)cc1)C1CC(=O)N(c2ccccc2)C1 (stereo unspecified) | 12% | -5% | -3% | 1% | 3 | -5
O=c1c2ccccc2nc2n1C(CSCc1ccc(Cl)cc1Cl)CS2 (stereo unspecified) | 6.5µM* | 9.2µM* | -2% | 22µM* | u | -2
CC12CC3(C)CC(C)(C1)CC(N)(C2)C3 | x | x | x | x | x | 0
c1cc(OCC2CO2)cc(OCC2CO2)c1 (stereo unspecified) | x | x | -17% | -1% | x | x
N#Cc1c(-c2ccccc2)c(-c2ccccc2)nn(CC(=O)NNC(=O)Nc2ccc(Cl)cc2)c1=O | 23µM* | u | 32% | -6% | x | -1
Cn1cccc1/C=N/NC(N)=S | 21µM* | u | 6.3µM* | u | 25 | -1
CC1C=CCC2C(=O)N(c3cccc(C(=O)Nc4ccc(F)cc4)c3)C(=O)C12 (stereo unspecified) | -15% | -25% | 37% | 3% | -2 | -9
Oc1ccc(Br)cc1/C=N/n1c(-c2ccccc2)n[nH]c1=S | -28% | -3% | x | x | -7 | -4
COc1ncnc2c1NC1=C(S2)C(=NCCC(=O)O)CC(C)(C)C1 | -24% | -5% | u | 18µM* | 23 | 5
COc1ccccc1/C=C/c1onc(C)c1S(=O)(=O)N1CCC(C(=O)NC2CCCCCC2)CC1 | -6% | u | -19% | -9% | 0 | -1
COCCCn1c(SCC(=O)Nc2ccc(C(C)=O)cc2)nc2ccccc2c1=O | 21µM* | u | u | 1% | -20 | -14
CCOC(=O)C1(Cc2cccc(OC)c2)CCN(Cc2ccccc2)CC1 | u | u | -1% | -1% | -26 | -4
COc1ccc(N2CCN(C(=O)c3ccc4c(c3)N(Cc3cccc(Cl)c3)C(=O)c3ccccc3S4(=O)=O)CC2)cc1 | -14% | -5% | x | x | x | 3
CC(=O)Oc1ccc2c(=O)c(Oc3ccccc3Br)c(C)oc2c1 | x | x | x | x | x | -6
CC(=O)N1CCc2c(sc3c2c(=O)n(-c2ccccc2)c(=O)n3Cc2cccc(C(F)(F)F)c2)C1 | 18µM* | 16µM* | x | x | x | 2
CC(O)(c1ccc(F)c(F)c1)c1nc(-c2cc(F)cc(F)c2)cs1 (stereo unspecified) | 16µM* | u | x | x | 19 | -4
O=C(c1ccc(N2CCCCC2)c([N+](=O)[O-])c1)N1CCOCC1 | -13% | 2% | 19% | -5% | -9 | -11
O=C(/C=C/c1ccccc1)Nc1cc(S(=O)(=O)N2CCOCC2)ccc1N1CCOCC1 | -5% | -27% | x | x | -8 | -3
SMILES | TDP1 cell noCPT | TDP1 cell CPT | RORg inh | VP16 counter | IL1B secr inh | LDHA inh
Cc1cc(C2CC(=O)OC3=C2C(=O)CC(C)(C)C3)c(C)s1 (stereo unspecified) | x | x | x | x | x | 33
CC1CCCCN1C(=O)CSc1nnc(-c2ccc(Cl)s2)o1 (stereo unspecified) | 29µM* | u | 22% | -16% | -8 | -2
O=C1Cc2cc(-c3csc(Nc4ccccc4F)n3)ccc2N1 | x | x | x | x | x | -4
CCN(CC)C(=O)c1[nH]cnc1C(=O)N[C@@H](CCCCNC(=O)OC(C)(C)C)C(=O)OC(C)(C)C | u | -3% | -26% | 4% | 9 | -6
COc1ccc(-n2c(=O)c(-c3cc(F)cc(F)c3)nc3cnc(N4CCNCC4)nc32)cc1 | 21µM* | 15µM* | u | u | x | x
COc1ccc2oc(=O)cc(CN3CCN(C(=O)c4c(OC)cccc4OC)CC3)c2c1 | x | x | x | x | x | 12
COc1cccc(-c2ccc3ncnc(N4CCN(C)CC4)c3c2)c1 | 23µM* | 13µM* | 0% | -2% | x | x
Cc1ccc(CN2CCC(CNC(=O)Nc3ccccc3F)CC2)cc1 | u | 1% | -11% | -3% | -53* | -3
CCOc1ccc(CCNC(=O)c2ccc(Nc3nc4ccccc4n4nnnc34)cc2)cc1OCC | u | -23% | x | x | x | -13
O=[N+]([O-])c1cc(Br)c2c(c1)CCN2 | -27% | 3% | x | x | 8 | 1
O=C(CCNc1cccc(Cl)c1)c1cccs1 | 15µM* | 10µM* | 25% | -3% | 0 | 17
CCOC(=O)C(=Cc1ccc(OCc2ccc([N+](=O)[O-])cc2)c(OC)c1)C(=O)OCC | 15µM* | 13µM* | 14µM* | u | -101* | -8
Cc1ccc2ccc(C(Nc3cccc(C(F)(F)F)c3)c3cccnc3)c(O)c2n1 (stereo unspecified) | u | u | 7.1µM* | u | 60 | 5
CC(C)Cn1c(SC(C)C(=O)Nc2ccc3c(c2)OCCO3)nc2ccccc2c1=O (stereo unspecified) | u | 29µM* | 13µM* | -20% | -14 | 6
Nc1nccnc1C(=O)NCCc1ccco1 | x | x | x | x | x | -1
CN(C)CCNC(=O)c1cccc2nc3c(ccc4ccccc43)nc12 | 4.6µM* | 5.8µM* | x | x | -101* | -1
Cc1ccc(C2N3CC4(C)CN2CC(C)(C3)C4=O)cc1 (stereo unspecified) | x | x | x | x | x | 3
COc1cc(-c2noc(C)c2C#CCO)cc(OC)c1OC | 13µM*! | u | -5% | 3% | -9 | 0
O=C(CSc1ccc2ccccc2c1)N1CCN(c2ccc(O)cc2)CC1 | 12µM* | 13µM* | 1% | -18% | 25 | 4
Cc1cccc(OCCSc2nc3cc(S(=O)(=O)N(C)C)ccc3o2)c1 | x | x | x | x | x | -3
Cn1nc(-c2ccccc2)cc1NC(=O)c1ccc(Cl)cc1 | -18% | -30% | x | x | -15 | -5
C=CCN(c1ccccc1)S(=O)(=O)c1cccc(C(=O)N2CC(C)CC(C)C2)c1 (stereo unspecified) | 3.7µM* | 9.2µM* | 5% | 2% | i | 5
Cn1c(/C(C#N)=C/c2ccc(O)cc2)nc2ccccc21 | -16% | u | 44% | -10% | -20 | -2
COc1cc(C2CC(=O)Nc3c(-c4ccccc4)nsc32)cc(OC)c1OC (stereo unspecified) | x | x | x | x | x | 3
